Measured values taken from PubChem BioAssay (NCATS).
Values joined by “and” are separate entries in the source; they are usually repeats but may differ in a detail not shown here. Identical values can stand only once. Records with an inconclusive call do not appear. A call without a number means that no potency is given here. Active and inactive are the calls of the source. Calls come from the whole dose curve; as a rule, active = well fitted cell-killing curve with a large enough effect; inconclusive = small, poorly fitted or top-dose-only effect, or effect the other way; inactive = no such curve, though single readings can be large or run the other way.
Potency is the fitted concentration of half-maximal effect.

Test: Viability qHTS for spleen associated tyrosine kinase inhibitor (SYKi) drug resistant MV4-11 cells (AID 1963824); note: nearly all actives have a fitted effect of over 35% in size
Settings: SYKi-resistant MV4-11 viability, CellTiter-Glo, 72 h; series mostly up to 45 µM
Description: Department of Medicine, Hematology/Oncology
University Hospital Frankfurt, Germany.
Trials have shown promising clinical activity of the selective SYK inhibitor entospletinib in patients with high expressing HOXA9/MEIS1 acute leukemias. As the development of resistance mechanisms is a common problem in the use of targeted drugs, we performed a chemical library screen to identify drug sensitivities in SYK inhibitor resistant AML cells. […] Glucocorticoids are potent immunosuppressants which work in part by inhibiting the transcription of cytokine genes.
Described herein is a viability screen to look for activity in the SYK inhibitor drug resistant cell line against four NCATS compound libraries (MIPE 5.0, NPC, NPACT, and Kinase) totaling 11372 compounds. Active hits were reacquired for confirmation and further secondary assay testing.
SEQUENCE No. (e.g., 1, 2, 3, etc.); […] (e.g., Cells, Incubation, Reagent, etc.); VALUE; DESCRIPTION.
1; Media; 2uL; white, solid-bottom Corning assay plate.
2; Compounds; 23nL; Echo acoustic dispenser.
3; Cell; 5uL; 500 cells per well.
4: Incubation; 72hr; 37 C, 5% CO2, 95% humidity.
5; Reagent; 3uL; CellTiter-Glo reagent (Promega).
6; Incubation; 10min; room temperature.
7; Detection; Luminescence; ViewLux plate reader (PerkinElmer).
NOTES (numbers refer to Sequence numbers above
1. Quantitative high-throughput screening (qHTS) of small molecule compounds was conducted on drug resistant SYKi MV4-11 cell line.
2. Twenty-three nanoliter of small molecule compounds were added to each assay plates using the Echo acoustic dispenser (Beckman Coulter).
3. Cells were seeded into the assay plates at a final density of 500 cells in 5uL of media per well using the Multidrop Combi dispenser.
4. Plates were covered with stainless steel gasketed lids and incubated for 72 hours at standard cell culture conditions.
5. Viability was assessed by adding 3uL of CellTiter-Glo detection reagent (Promega).
6. Plates were covered with gasket lids and incubated for 10 minutes at room temperature.
7. Luminescence was measured on a ViewLux plate reader (PerkinElmer).
For `Cn1cc(C2=C(c3cn(C)c4cc([N+](=O)[O-])ccc34)C(=O)NC2=O)c2ccccc21`, the Potency was 0.372 µM (active). In the case of `COc1cc2c(c(OC)c1OC)-c1ccc(OC)c(=O)cc1[C@@H](NC(C)=O)CC2`, the Potency is reported as 16.8 nM (active) and 14.8 nM (active). For `COC(=O)C1=C(C)NC(c2ncc(F)cc2F)=N[C@H]1c1ccc(F)cc1Cl`, the Potency was 9.34 µM (active). With `O=C(O)c1ccnc2cc(C(OCC3CCC(F)(F)CC3)c3ccccc3Cl)[nH]c12` (stereo not given) the Potency was “inactive”. For `O=c1[nH]ccc2c(S(=O)(=O)N3CCCNCC3)cccc12`, the Potency was “inactive”. In the case of `CCCCCOc1ccc(-c2cc(-c3ccc(C(=O)N[C@H]4C[C@@H](O)[C@@H](O)NC(=O)C5[C@@H](O)[C@@H](C)CN5C(=O)C([C@H](O)CC(N)=O)NC(=O)C([C@H](O)[C@@H](O)c5ccc(O)c(OS(=O)(=O)O)c5)NC(=O)C5C[C@@H](O)CN5C(=O)C([C@@H](C)O)NC4=O)cc3)no2)cc1` (stereo not given in full), the Potency is reported as “inactive”. In the case of `C[C@]12CC[C@@H]3c4ccc(O)cc4C[C@@H](CCCCCCCCCS(=O)CCCC(F)(F)C(F)(F)F)[C@H]3[C@@H]1CC[C@@H]2O` (stereo not given in full), the Potency is reported as “inactive”. In the case of `COc1ccc(F)c(F)c1C(=O)c1cnc(NC2CCN(S(C)(=O)=O)CC2)nc1N`, the Potency is reported as 580 nM (active) and 742 nM (active). With `O=C(O)COC(=O)Cc1ccccc1Nc1c(Cl)cccc1Cl` the Potency was “inactive”. With `Cc1nc2ccc(CN(C)c3ccc(C(=O)NC(CCC(=O)O)C(=O)O)s3)cc2c(=O)[nH]1` (stereo not given) the Potency was 0.0073 µM (active). For `NC[C@@H]1O[C@@H](O[C@@H]2[C@@H](O[C@@H]3O[C@H](CO)[C@@H](O)[C@H]3O)[C@H](O)[C@@H](N)C[C@H]2N)[C@@H](N)[C@H](O)[C@H]1O`, the viability, % of control was 93.2% [at 9.25 µM] (inactive). For `CN1CCN(C2=Nc3cc(Cl)ccc3Nc3ccccc32)CC1`, the Potency was “inactive”. In the case of `C[C@@H]1C(=O)O[C@H]2C[C@]34[C@H]5C[C@@H](C(C)(C)C)[C@]36[C@@H](OC(=O)[C@H]6O)O[C@]4(C(=O)O5)[C@]21O`, the Potency is reported as “inactive”. With `CC1CC(C(O)C(C)(C)O)OC2CC3(C)C4(C)CCC5C(C)(C)C(=O)CCC5(C)C4CCC3(O)C12O` (stereo not given) the Potency was 11.2 µM (active). For `CN(C)C(=O)COC(=O)c1cc(-c2ccc(C3CCNCC3)cc2)c2ccc(-c3ccc(C(F)(F)F)cc3)cc2c1`, the Potency was 5.17 µM (active). In the case of `Cn1cc(C2=C(c3c4n(c5ccccc35)CCC(CN)C4)C(=O)NC2=O)c2ccccc21` (stereo not given), the Potency is reported as 2.7 µM (active). For `CC(O)C(O)/C=C/C=C/C(=O)O[C@@H]1C=C(C(=O)O)[C@](O)(CO)[C@@]2(C)CCCC(C)(C)[C@H]12` (stereo not given in full), the Potency was “inactive”. In the case of `C(=C\c1ccccc1)/CN1CCN(C(c2ccccc2)c2ccccc2)CC1`, the Potency is reported as “inactive”. With `Cc1cc(=O)[nH]c(=S)[nH]1` the Potency was “inactive”. For `CN[C@@H]1[C@H](O)[C@H](NC)[C@H]2O[C@@]3(O)C(=O)C[C@@H](C)O[C@H]3O[C@@H]2[C@H]1O`, the Potency was “inactive”. In the case of `CCCCCC[C@@H](CCC)C(=O)O`, the Potency is reported as “inactive”. For `C[C@@H](O)[C@H](N)C(=O)O`, the Potency was “inactive”. For `NC1CCC(N[C@@H]2C[C@H]2c2ccccc2)CC1` (stereo not given in full), the Potency was “inactive”. In the case of `CCC(C)C(N)C(=O)NCCN1CCOCC1` (stereo not given), the Potency is reported as “inactive”. With `c1ccc(-c2cnn3cc(-c4ccc(OCCN5CCOCC5)cc4)cnc23)cc1` the Potency was 0.058 µM (active). With `COC1=CC(=O)C[C@@H](C)[C@@]12Oc1c(Cl)c(OC)cc(OC)c1C2=O` the Potency was “inactive”. With `NC(=O)N1CCC(CC(=O)N2CCC(C3c4ncc(Br)cc4CCc4cc(Cl)cc(Br)c43)CC2)CC1` (stereo not given) the Potency was 2.06 µM (active). For `CC1OC(=O)C[C@@H]2C(C(=O)O)=CO[C@@H](O[C@H]3O[C@H](CO)[C@@H](O)[C@H](O)[C@H]3O)[C@H]12` (stereo not given in full), the Potency was “inactive”. With `CCCCc1ncc(/C=C(\Cc2cccs2)C(=O)O)n1Cc1ccc(C(=O)O)cc1` the Potency was “inactive”. For `Cc1ccc(S(=O)(=O)N[C@@H](Cc2ccccc2)C(=O)CCl)cc1`, the Potency was 8.33 µM (active). In the case of `C[C@@H](NC(=O)[C@H](O)c1cc(F)cc(F)c1)C(=O)N[C@@H]1C(=O)N(C)c2ccccc2-c2ccccc21`, the Potency is reported as 18.4 µM (active). With `OC[C@H]1O[C@@H](O[C@H]2[C@H](OCCc3ccccc3)O[C@H](CO)[C@@H](O)[C@@H]2O)[C@H](O)[C@@H](O)[C@@H]1O` the Potency was “inactive”. With `COc1ccccc1N1CCN(CC[C@@](C)(C(=O)C2CCCCC2)c2ccccc2)CC1` the Potency was 14.6 µM (active). With `C[C@@H]1O[C@@H](O[C@@H]2[C@@H](O)[C@H](O[C@H]3[C@H](O[C@H]4CC[C@@]5(C)C(CC[C@]6(C)C5CC=C5[C@@H]7CC(C)(C)CC[C@]7(C(=O)O[C@@H]7O[C@H](CO)[C@@H](O)[C@H](O)[C@H]7O[C@@H]7O[C@@H](C)[C@H](O[C@@H]8O[C@@H](C)[C@H](O)[C@@H](O)[C@H]8O)[C@@H](O)[C@H]7O)CC[C@]56C)[C@@]4(C)CO)O[C@H](C(=O)O)[C@@H](O)[C@@H]3O)O[C@H](CO)[C@H]2O)[C@H](O)[C@H](O)[C@H]1O` (stereo not given in full) the viability, % of control was 108% [at 9.25 µM] (inactive). For `CNC(=O)c1c(I)c(NC(=O)CCCCC(=O)Nc2c(I)c(C(=O)O)c(I)c(C(=O)NC)c2I)c(I)c(C(=O)O)c1I`, the Potency was “inactive”. For `COc1cc2c(cc1NS(=O)(=O)c1ccc(Br)cc1C)n(C)c(=O)n2C`, the Potency was 2.31 µM (active). In the case of `C/C=C(\C)C(=O)O[C@H]1C=CC(=O)O[C@H]1/C=C/[C@@H](O)[C@H](C)O`, the Potency is reported as 3.66 µM (active). For `Cc1nnsc1C(=O)Nc1ccc(-n2nc(C(F)(F)F)cc2C(F)(F)F)cc1`, the Potency was 16.4 µM (active). With `CCN(CC)Cc1ccc2cc(COC(=O)Nc3ccc(C(=O)NO)cc3)ccc2c1` the Potency was 206 nM (active) and 372 nM (active). In the case of `O=C(O)Cc1ccccc1Oc1ccc(Cl)cc1Cl`, the Potency is reported as “inactive”.
